Source: PubChem BioAssay (NCATS)
Inconclusive results are not listed. Calls of active or inactive are those of the source. Calls come from the whole dose curve; as a rule, active = well fitted curve in the direction sought with a large enough effect; inconclusive = small, poorly fitted or top-dose-only effect, or another doubt; inactive = no such curve, though single readings can be large or run the other way.

Target: Metallo-beta-lactamase type 2 (Klebsiella pneumoniae) (UniProt C7C422)
Experiment: qHTS to identify inhibitors of the New Delhi Metallo-beta-lactamase (NDM): assay validation screen against the NCATS LOPAC Collection (AID 1794843);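 for activity change, negative = inhibition: nitrocefin turnover by NDM-1 measured as 485 nm absorbance at plateau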
Details: NDM-1 enzyme, nitrocefin hydrolysis, absorbance 485 nm; series mostly up to 38.4 µM; activity change, negative = inhibition: at the top concentration
How it was run: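 NDM-1 at 2 nM final in 50 mM HEPES pH 7.0, 1 uM ZnSO4, 0.01% Tween20, preincubated with LOPAC compounds pinned in DMSO; 50 uM nitrocefin (stock) added. Hydrolysis read as absorbance at 485 nm in the plateau phase.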
% is set by controls: 0 for no effect and ±100 for the full control effect; potency is the fitted concentration of half-maximal effect.

Sequence of Metallo-beta-lactamase type 2 (Klebsiella pneumoniae) (C7C422 whole entry, looked up): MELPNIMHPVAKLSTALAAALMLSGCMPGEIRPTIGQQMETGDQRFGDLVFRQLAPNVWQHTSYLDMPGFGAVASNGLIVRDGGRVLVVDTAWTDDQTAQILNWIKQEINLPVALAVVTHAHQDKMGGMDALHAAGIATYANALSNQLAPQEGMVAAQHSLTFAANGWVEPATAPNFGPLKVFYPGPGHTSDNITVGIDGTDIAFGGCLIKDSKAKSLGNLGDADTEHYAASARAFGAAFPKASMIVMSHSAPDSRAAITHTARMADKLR

Compound	activity change, negative = inhibition	Potency
CN(C)c1ccc(/C=C2\C(=O)Nc3ccccc32)cc1	108% (inactive)	–
Nc1nc(SCc2ccc([N+](=O)[O-])cc2)c2ncn([C@@H]3O[C@H](CO)[C@@H](O)[C@H]3O)c2n1	2.92% (inactive)	–
O=C(O)c1cc([N+](=O)[O-])ccc1NCCCc1ccccc1	-4.45% (inactive)	–
Cn1c(=O)c(-c2c(Cl)cccc2Cl)cc2cnc(Nc3ccc(N4CCOCC4)cc3)nc21	-8.4% (inactive)	–
Cc1ccc(S(=O)(=O)/C=C/C#N)cc1	-3.61% (inactive)	–
Nc1ccn([C@H]2O[C@H](CO)[C@@H](O)C2(F)F)c(=O)n1	-6.2% (inactive)	–
CCNC(=O)[C@H]1O[C@@H](n2cnc3c(N)nc(NCCc4ccc(CCC(=O)O)cc4)nc32)[C@H](O)C1O (stereo partly specified)	-4.85% (inactive)	–
Nc1ncnc2c1ncn2[C@@H]1O[C@H](COP(=O)(O)OP(=O)(O)OP(=O)(O)OP(=O)(O)OC[C@@H]2O[C@H](n3cnc4c(N)ncnc43)[C@@H](O)[C@H]2O)[C@@H](O)[C@H]1O	-15.1% (inactive)	–
O=C(c1ccc(OCCCc2cnc[nH]2)cc1)C1CC1	4% (inactive)	–
Nc1nc2ccc(Cl)cc2n2c(-c3ccccc3)nnc12	-1.49% (inactive)	–
CNC(=O)[C@H]1O[C@@H](n2cnc3c(NCc4ccc(N)cc4)ncnc32)[C@H](O)[C@@H]1O	3.76% (inactive)	–
O=C(Nc1ccccc1)c1cc([N+](=O)[O-])ccc1Cl	-0.646% (inactive)	–
CC(C)(NS(=O)(=O)c1ccc(Oc2ccc(F)cc2)cc1)C(=O)NO	-2.66% (inactive)	–
OC[C@H]1O[C@@H](n2cnc3c(NC4CCCCC4)ncnc32)[C@H](O)[C@@H]1O	10.7% (inactive)	–
CN(C)c1nc(N)c(C(=O)N=C(N)N)nc1Cl	4.64% (inactive)	–
CO/N=C(\C(=O)N[C@@H]1C(=O)N2C(C(=O)O)=C(COC(C)=O)CS[C@H]12)c1csc(N)n1	-2.07% (inactive)	–
C=CC(N)CCC(=O)O (stereo unspecified)	0.364% (inactive)	–
CCN(CC)c1ncnc2c1ncn2[C@@H]1O[C@H](COP(=O)(O)OP(=O)(O)C(Br)(Br)P(=O)(O)O)[C@@H](O)[C@H]1O	-19.1% (inactive)	–

Compound	activity change, negative = inhibition	Potency
CN(C)CCC(c1ccc(Cl)cc1)c1ccccn1 (stereo unspecified)	-0.0151% (inactive)	–
O=c1cc(-c2ccccc2)oc2c(O)c(O)ccc12	-18.4% (inactive)	–
CC(C)CC(NP(=O)(O)O[C@@H]1O[C@@H](C)[C@H](O)[C@@H](O)[C@H]1O)C(=O)NC(Cc1c[nH]c2ccccc12)C(=O)O (stereo partly specified)	-6.24% (inactive)	–
CC(C)c1cccc(C(C)C)c1N1C(=O)c2ccc(O)cc2C1=O	0.838% (inactive)	–
Clc1ccc(N2CCN(Cc3c[nH]c4ncccc34)CC2)cc1	-1.85% (inactive)	–
COc1cccc(C(=O)NCCN2CCN(c3ccc(Cl)cc3)CC2)c1	-0.246% (inactive)	–
CCC1C(=O)OCC1Cc1cncn1C (stereo unspecified)	–	inactive
c1cnc2c(c1)ccc1cccnc12	–	20 µM (active)
COc1ccc(-c2cc(=O)c3c(O)c(OC)c(OC)cc3o2)cc1O	3.73% (inactive)	–
O=C(Nc1ccc2c(c1)CCN(Cc1ncn[nH]1)C2)c1ccccc1-c1ccc(C(F)(F)F)cc1	-0.94% (inactive)	–
Cn1cc(C2=C(c3ccc(Cl)cc3Cl)C(=O)NC2=O)c2ccccc21	-6.58% (inactive)	–
CO[C@H]1O[C@@H]2O[C@]3(C)CC[C@@H]4[C@@H](C)CC[C@H]([C@H]1C)[C@]24OO3	3.48% (inactive)	–
COc1cc(OC)cc(-c2cc3cnc(N)nc3nc2NC(=O)NC(C)(C)C)c1	0.099% (inactive)	–
O=C(O)CCCC[C@@H]1CCSS1	-4.38% (inactive)	–
Nc1nc(OCC2CCCCC2)c2[nH]cnc2n1	-14% (inactive)	–
C=CC(C)=C[C@@]1(C)SC(=O)C(C)=C1O	-0.609% (inactive)	–
COc1cc(SC)ccc1C(=O)N1CCC(Cc2ccccc2)CC1	0.498% (inactive)	–
NC[C@@H]1O[C@H](C23CC4CC(CC(C4)C2)C3)Cc2c1ccc(O)c2O	1.02% (inactive)	–
